Coupling enz = coupling enzyme interference in Giardia aldolase counter-screen | coupling enzyme system counterscreen, AmpLite Red fluorescence | activity change, negative = inhibition, % at 58.2 µM, hits read low | hit rate 0.67% among 290,000; in the data active = activity change below about -30%
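Activity here indicates interference with the coupling reaction, not aldolase inhibition. Compounds at 57.5 uM final met coupling enzymes for 10 min at RT; substrate and AmpLite Red detection followed, with a 525/598 nm fluorescence read after 20 min.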
B2AR arrestin = recruits beta-arrestin to the human beta2-adrenergic receptor; P07550; beta-arrestin recruitment to beta2AR, cell-based reporter; Potency, µM (doses to about 46.1 µM), inactives show top-dose activation, hits mostly activators; hit rate 0.02% among 330,000;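 also: potency is read from the fitted curve at half-maximal effect; 0% = DMSO controls and full agonism = EC100 isoproterenol or metaproterenol; nearly all actives have a fitted effect of over 65% in size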
Target sequence (P07550 whole entry, looked up): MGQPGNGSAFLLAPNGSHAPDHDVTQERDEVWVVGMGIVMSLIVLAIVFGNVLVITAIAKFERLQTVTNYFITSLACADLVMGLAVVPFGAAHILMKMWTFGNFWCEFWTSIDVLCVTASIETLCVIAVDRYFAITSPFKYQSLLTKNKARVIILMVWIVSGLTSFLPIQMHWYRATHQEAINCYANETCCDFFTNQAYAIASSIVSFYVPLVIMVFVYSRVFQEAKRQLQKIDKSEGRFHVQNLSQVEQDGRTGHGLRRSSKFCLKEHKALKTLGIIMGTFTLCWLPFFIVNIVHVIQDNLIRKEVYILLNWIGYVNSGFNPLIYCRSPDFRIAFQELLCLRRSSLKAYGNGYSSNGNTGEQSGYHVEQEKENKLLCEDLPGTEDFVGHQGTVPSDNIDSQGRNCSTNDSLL
GAA glycogen = inhibitors or activators of human alpha-glucosidase glycogen cleavage. recombinant GAA, glycogen substrate, Amplex Red glucose oxidase fluorescence. Potency, µM (highest dose often 76.4 µM), for inactives: at the highest dose activity change, negative = inhibition, actives largely listed as inhibitors. hit rate 0.38% among 300,000;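 also: potency is read from the fitted curve at half-maximal effect; 0% = full enzyme reaction and -100% = no-enzyme basal signal; the screen sought inhibitors and activators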
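Recombinant human enzyme (4 nM); glycogen substrate; 37 C, 40 min, pH 5.0. Readout: coupled glucose oxidase/Amplex Red fluorescence.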
aGlu spleen mod = inhibits or activates alpha-glucosidase in human spleen homogenate | P10253 | hit rate 0.006% among 240,000 | human spleen homogenate, 4-MU-alpha-glucoside fluorescence | Potency, µM (doses to about 79.9 µM), without a hit: top-dose activity change, negative = inhibition, hits mostly inhibitors;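 also: potency is read from the fitted curve at half-maximal effect; 0% = enzyme with vehicle and -100% = no enzyme basal signal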
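Human spleen homogenate (1 ug) with 4-methylumbelliferyl-alpha-D-glucopyranoside (1 mM final) in 50 mM citrate/phosphate pH 5.0, 0.01% Tween-20; 40 min at 37 C. Stopped at pH 10; 4-MU fluorescence Ex 365/Em 440 nm; AC50 by Hill fit.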
GAA inhib = alpha-glucosidase (human) inhibition; hit rate 0.005% among 200,000; P10253; purified human GAA, 4-MU-alpha-glucoside fluorescence; AID 1466; Potency, µM (top dose mostly 76.9 µM), for inactives: at the top dose activity change, negative = inhibition, most hits filed as inhibitors;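 also: potency is read from the fitted curve at half-maximal effect; plate controls were uninhibited enzyme wells for no effect and no-enzyme background for full effect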
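Read-out is 4-methylumbelliferone fluorescence (Ex 365/Em 440 nm) after NaOH/glycine stop at pH 10. Enzyme 4 nM, substrate 400 uM, pH 5.0 citrate buffer, 20 min room temperature; AC50 from Hill-equation concentration-response.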
Numbers without * were called inactive; ? = inconclusive; · = no result given; ! = repeats disagree; [ ] = dose if it differs, or a comment. Hits are enriched below; roughly 0.85% of the tested compounds scored in any of these assays. Unless noted, calls follow the shape of the dose curve; as a rule, active = well fitted curve in the direction sought with a large enough effect; inconclusive = small, poorly fitted or top-dose-only effect, or another doubt; inactive = no such curve, though single readings can be large; an effect the other way counts as inactive or inconclusive. Unless noted, % is scaled to controls: 0 for no effect and ±100 for the full control effect.

SMILES | Coupling enz | B2AR arrestin | GAA glycogen | aGlu spleen mod | GAA inhib
COc1cc(O)c2c(c1)oc(=O)c1c3cc(O)c(O)cc3oc21 | -17 | · | · | -10% | ·
CCn1c(CSc2nccn2C)nc2cc(C(=O)O)ccc21 | -36* | 0% | -18% | 3% | ?
N[C@H](CCC(=O)N[C@H](CSN=O)C(=O)NCC(=O)O)C(=O)O | 1 | · | · | 6% | ·
O=C(NC1CCCC1)C(c1ccncc1)N(Cc1cccs1)C(=O)c1csnn1 (configuration not stated) | -20 | 0% | 20µM* | 5% | -10%
C=CC1=C2C=C(C3CC3)N(C3CC3)C=C2C(=O)C(C)(OC(=O)c2ccco2)C1=O (configuration not stated) | -11 | · | · | 2%[17.4 µM] | ·
C=CC[C@](C)(Nc1ccc(OC)cc1)C(=O)OCC | 3 | · | · | -10% | ·
C=CCOC(=O)N[C@H](/C(C(=O)OC)=C(\C)NCc1ccccc1)c1ccc(C)cc1 | 0 | · | · | -8% | ·
CCCCNC(=O)c1ccc2nc(-c3ccco3)c(-c3ccco3)nc2c1 | -39* | 0% | -5% | 1% | 12%
c1nc(NC2CCNCC2)c2cc(-c3ccoc3)ccc2n1 | 0 | · | · | -1% | ·
O=c1c2cc(N3CCOCC3)ccc2[nH]c(=S)n1CCCN1CCCCC1 | -38* | 0% | -6% | -3% | 2%
Oc1ccc2ccccc2c1C1Nc2cccc3cccc(c23)N1 | -10 | 0% | 10µM* | -1% | -4%
CC1(OC(=O)c2ccco2)C(=O)C2=COC(C3CC3)=CC2=C(Br)C1=O (configuration not stated) | 0 | · | · | -2% | ·
CCN(CC)CCCN1C=C2C(=O)C(C)(OC(=O)CCC(=O)OC)C(=O)C(Br)=C2C=C1c1ccc(OC)cc1 (configuration not stated) | -15 | · | · | -6%[17.4 µM] | ·
Cc1ccc(NC(=O)c2nc[nH]c2C(=O)NCCCNC(=O)c2[nH]cnc2C(=O)Nc2ccc(C)cc2)cc1 | · | 0% | · | · | ·
CC1=CC2(O)OCCN(CCO)C2=CC1=O (configuration not stated) | -67* | 7% | ? | -15% | -7%[15.4 µM]
Cc1cc(Cl)ccc1OCC(=O)Nc1ccccc1C(=O)N1CCOCC1 | · | -1% | -10%[76.3 µM] | · | ·
O=C1CCc2cc(S(=O)(=O)Nc3cccc(F)c3)cc3c2N1CC3 | · | 0% | · | · | ·
Cn1c2c(c(=O)n(C)c1=O)C1(C(=O)Nc3ccccc31)C(C#N)=C(N)O2 (configuration not stated) | -54* | 0% | -8% | -4% | 1%
N#Cc1c(/N=C/c2ccco2)sc2c1CCC2 | 2 | 0% | 22µM* | 4% | -10%
CCCOc1ccc(-c2nc(C#N)c(NCCCn3ccnc3)o2)cc1 | 7 | 0% | 31µM* | 8% | 3%
C=CCOc1ccc(CNc2ccc3[nH]c(=O)[nH]c3c2)cc1OCC | 3 | 0% | 10% | 0% | 6%
CCOC(=O)c1c(C)[nH]c2c1cc(O)c1ccccc12 | -33* | 0% | 16µM* | -1% | 0%
CC1(OC(=O)C2CCCC2)C(=O)C=C2C=C(c3ccsc3)N(CC3CC3)C=C2C1=O (configuration not stated) | -34*! | -1% | 15% | 0%[17.4 µM] | ·
O=C1c2cccc3cccc(c23)C(=O)N1CC1CCN(CC(O)COc2ccc3ccccc3c2)CC1 (configuration not stated) | · | -1% | 25µM* | -16% | -1%
O=C(NC1CCCCC1)C(c1ccncc1)N(Cc1ccc2c(c1)OCO2)C(=O)c1cnsn1 (configuration not stated) | -46* | 0% | ? | -4% | 0%
CCC(C)(C(=O)NC1CCCC1)N(Cc1cccs1)C(=O)c1ccccn1 (configuration not stated) | -38* | 0% | -3% | 4% | 2%
CCc1nnc(NC(=O)c2ccc(OC)cc2OC)s1 | -2 | 0% | -10% | -3% | -2%
CC(C)C[C@H](NC(=O)c1ccc(NCc2cnc[nH]2)cc1-c1cccc2ccccc12)C(=O)O | -2 | · | · | -9% | ·
O=C(N/N=C/c1cccnc1)c1cc(-c2ccc(Br)cc2)nc2ccccc12 | · | 0% | · | · | ·
